Data as given in paper PMC12820563, “FoxP3 forms a head-to-head dimer in vivo and stabilizes its multimerization on adjacent microsatellites”.
Over roughly 16,000 sequences, “rpm ratio (pull-down/input)” has its median near 0.5; the highest 2% begin near 5.5. The full list was thinned out, with the highest values kept by preference.

Target: T1, MBP-FoxP3dN (Mus musculus, UniProt Q99JB6 188-423)
T1 sequence: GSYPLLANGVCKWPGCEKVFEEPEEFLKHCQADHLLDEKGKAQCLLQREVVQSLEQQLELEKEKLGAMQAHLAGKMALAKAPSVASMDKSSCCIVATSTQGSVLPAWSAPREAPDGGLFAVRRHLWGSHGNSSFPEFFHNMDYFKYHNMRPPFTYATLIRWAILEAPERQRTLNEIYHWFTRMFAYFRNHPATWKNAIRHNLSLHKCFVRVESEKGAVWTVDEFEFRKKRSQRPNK
Experiment: PD-seq (MBP pull-down with sequencing); 20 mM Tris-HCl pH 7.5, 100 mM NaCl, 1.5 mM MgCl2, 0.4 uM protein, 0.1 uM dsDNA library, 30 min, room temperature, amylose pull-down; high values mean tight binding
Conditions: protein: recombinant; tags: His6-MBP; chain copies: 2; dsDNA, one strand shown
Summary of the method: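 Binding is the reads-per-million enrichment of pull-down relative to input, pooled across replicates. For this, 0.4 µM His6-MBP-tagged mouse FoxP3 or FoxP1 fragment lacking the N-terminus, made in E. coli, was incubated with 0.1 µM Klenow-filled double-stranded degenerate DNA library for 30 min at room temperature in Tris pH 7.5 buffer with NaCl and MgCl2. Complexes bound to amylose resin were washed three times before proteinase K released the DNA for PCR barcoding and Illumina sequencing.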

Row | Sequence | binding signal
1 | GATGATTGTTCTCCCAGCTGATGAATTTTCCCATTCGAGTAAACAAATTTTCCTAATCTTTCTGTTCAAGCGCCATCTAC | 0.252 RPM ratio (pull-down/input)
2 | GATGATTGTTCTCCCAGCTGATGAATTGGTGTGGTCGAGTAAACAAATTTTCCTAATCTTTCTGTTCAAGCGCCATCTAC | 1.32 RPM ratio (pull-down/input)
3 | GATGATTGTTCTCCCAGCTGATGAATTTAGGGCTTCGAGTAAACAAATTTTCCTAATCTTTCTGTTCAAGCGCCATCTAC | 0.514 RPM ratio (pull-down/input)
4 | GATGATTGTTCTCCCAGCTGATGAATTTGCATGTTCGAGTAAACAAATTTTCCTAATCTTTCTGTTCAAGCGCCATCTAC | 3.83 RPM ratio (pull-down/input)
5 | GATGATTGTTCTCCCAGCTGATGAATTCTTCTGCTCGAGTAAACAAATTTTCCTAATCTTTCTGTTCAAGCGCCATCTAC | 0.236 RPM ratio (pull-down/input)
6 | GATGATTGTTCTCCCAGCTGATGAATTTTGCCTGTCGAGTAAACAAATTTTCCTAATCTTTCTGTTCAAGCGCCATCTAC | 5.62 RPM ratio (pull-down/input)
7 | GATGATTGTTCTCCCAGCTGATGAATTGTTTGTGTCGAGTAAACAAATTTTCCTAATCTTTCTGTTCAAGCGCCATCTAC | 8.22 RPM ratio (pull-down/input)
8 | GATGATTGTTCTCCCAGCTGATGAATTCTGTATCTCGAGTAAACAAATTTTCCTAATCTTTCTGTTCAAGCGCCATCTAC | 4.93 RPM ratio (pull-down/input)
9 | GATGATTGTTCTCCCAGCTGATGAATTGAATTACTCGAGTAAACAAATTTTCCTAATCTTTCTGTTCAAGCGCCATCTAC | 1.28 RPM ratio (pull-down/input)
10 | GATGATTGTTCTCCCAGCTGATGAATTGATCTTGTCGAGTAAACAAATTTTCCTAATCTTTCTGTTCAAGCGCCATCTAC | 0.293 RPM ratio (pull-down/input)
11 | GATGATTGTTCTCCCAGCTGATGAATTTTGCGTATCGAGTAAACAAATTTTCCTAATCTTTCTGTTCAAGCGCCATCTAC | 3.74 RPM ratio (pull-down/input)
12 | GATGATTGTTCTCCCAGCTGATGAATTTTTCGTGTCGAGTAAACAAATTTTCCTAATCTTTCTGTTCAAGCGCCATCTAC | 0.363 RPM ratio (pull-down/input)
13 | GATGATTGTTCTCCCAGCTGATGAATTTAGTTACTCGAGTAAACAAATTTTCCTAATCTTTCTGTTCAAGCGCCATCTAC | 3.04 RPM ratio (pull-down/input)
14 | GATGATTGTTCTCCCAGCTGATGAATTTGATGACTCGAGTAAACAAATTTTCCTAATCTTTCTGTTCAAGCGCCATCTAC | 3.97 RPM ratio (pull-down/input)
15 | GATGATTGTTCTCCCAGCTGATGAATTTGCCCATTCGAGTAAACAAATTTTCCTAATCTTTCTGTTCAAGCGCCATCTAC | 0.615 RPM ratio (pull-down/input)
16 | GATGATTGTTCTCCCAGCTGATGAATTTGTATCATCGAGTAAACAAATTTTCCTAATCTTTCTGTTCAAGCGCCATCTAC | 5.48 RPM ratio (pull-down/input)

Row | Sequence | binding signal
17 | GATGATTGTTCTCCCAGCTGATGAATTGTATTATTCGAGTAAACAAATTTTCCTAATCTTTCTGTTCAAGCGCCATCTAC | 5.22 RPM ratio (pull-down/input)
18 | GATGATTGTTCTCCCAGCTGATGAATTTGAGCATTCGAGTAAACAAATTTTCCTAATCTTTCTGTTCAAGCGCCATCTAC | 5.36 RPM ratio (pull-down/input)
19 | GATGATTGTTCTCCCAGCTGATGAATTGTTGTGATCGAGTAAACAAATTTTCCTAATCTTTCTGTTCAAGCGCCATCTAC | 6.31 RPM ratio (pull-down/input)
20 | GATGATTGTTCTCCCAGCTGATGAATTGATTCGCTCGAGTAAACAAATTTTCCTAATCTTTCTGTTCAAGCGCCATCTAC | 0.331 RPM ratio (pull-down/input)
21 | GATGATTGTTCTCCCAGCTGATGAATTTTATTTCTCGAGTAAACAAATTTTCCTAATCTTTCTGTTCAAGCGCCATCTAC | 1.53 RPM ratio (pull-down/input)
22 | GATGATTGTTCTCCCAGCTGATGAATTTGTTATTTCGAGTAAACAAATTTTCCTAATCTTTCTGTTCAAGCGCCATCTAC | 7.62 RPM ratio (pull-down/input)
23 | GATGATTGTTCTCCCAGCTGATGAATTCTCTACTTCGAGTAAACAAATTTTCCTAATCTTTCTGTTCAAGCGCCATCTAC | 0.233 RPM ratio (pull-down/input)
24 | GATGATTGTTCTCCCAGCTGATGAATTGGGTGTCTCGAGTAAACAAATTTTCCTAATCTTTCTGTTCAAGCGCCATCTAC | 1.29 RPM ratio (pull-down/input)
25 | GATGATTGTTCTCCCAGCTGATGAATTATTGTTTTCGAGTAAACAAATTTTCCTAATCTTTCTGTTCAAGCGCCATCTAC | 3.7 RPM ratio (pull-down/input)
26 | GATGATTGTTCTCCCAGCTGATGAATTTTTTACGTCGAGTAAACAAATTTTCCTAATCTTTCTGTTCAAGCGCCATCTAC | 0.246 RPM ratio (pull-down/input)
27 | GATGATTGTTCTCCCAGCTGATGAATTTTGTTCTTCGAGTAAACAAATTTTCCTAATCTTTCTGTTCAAGCGCCATCTAC | 1.21 RPM ratio (pull-down/input)
28 | GATGATTGTTCTCCCAGCTGATGAATTTTTGGCATCGAGTAAACAAATTTTCCTAATCTTTCTGTTCAAGCGCCATCTAC | 0.785 RPM ratio (pull-down/input)
29 | GATGATTGTTCTCCCAGCTGATGAATTTGGGTCATCGAGTAAACAAATTTTCCTAATCTTTCTGTTCAAGCGCCATCTAC | 0.724 RPM ratio (pull-down/input)
30 | GATGATTGTTCTCCCAGCTGATGAATTCCGCATTTCGAGTAAACAAATTTTCCTAATCTTTCTGTTCAAGCGCCATCTAC | 6.33 RPM ratio (pull-down/input)
31 | GATGATTGTTCTCCCAGCTGATGAATTTGTGTTCTCGAGTAAACAAATTTTCCTAATCTTTCTGTTCAAGCGCCATCTAC | 6.29 RPM ratio (pull-down/input)
32 | GATGATTGTTCTCCCAGCTGATGAATTGCATCATTCGAGTAAACAAATTTTCCTAATCTTTCTGTTCAAGCGCCATCTAC | 5.15 RPM ratio (pull-down/input)
